Among all 2,400 compounds or so, about 580 (24%) were called active. These entries were drawn from the full list. Values without a mark were called inactive.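 Rule for the calls: active = activity change at or above the mean plus 3 SD of buffer wells without dofetilide, per plate; inactive = the rest.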
target: Potassium voltage-gated channel subfamily KQT member 2 (Rattus norvegicus) (UniProt O88943); experiment: rat KCNQ2 channel activation by compounds alone, confirmation, counter-screen for hERG block protector project, cell-based, CHO, FluxOR thallium flux (AID 1942); conditions: CHO-KCNQ2 cells, FluxOR thallium flux fluorescence; at 10 µM; active compounds read high;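 note: normalized value minus buffer-control mean plus three SD of buffer wells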
Sequence (O88943 whole entry, looked up): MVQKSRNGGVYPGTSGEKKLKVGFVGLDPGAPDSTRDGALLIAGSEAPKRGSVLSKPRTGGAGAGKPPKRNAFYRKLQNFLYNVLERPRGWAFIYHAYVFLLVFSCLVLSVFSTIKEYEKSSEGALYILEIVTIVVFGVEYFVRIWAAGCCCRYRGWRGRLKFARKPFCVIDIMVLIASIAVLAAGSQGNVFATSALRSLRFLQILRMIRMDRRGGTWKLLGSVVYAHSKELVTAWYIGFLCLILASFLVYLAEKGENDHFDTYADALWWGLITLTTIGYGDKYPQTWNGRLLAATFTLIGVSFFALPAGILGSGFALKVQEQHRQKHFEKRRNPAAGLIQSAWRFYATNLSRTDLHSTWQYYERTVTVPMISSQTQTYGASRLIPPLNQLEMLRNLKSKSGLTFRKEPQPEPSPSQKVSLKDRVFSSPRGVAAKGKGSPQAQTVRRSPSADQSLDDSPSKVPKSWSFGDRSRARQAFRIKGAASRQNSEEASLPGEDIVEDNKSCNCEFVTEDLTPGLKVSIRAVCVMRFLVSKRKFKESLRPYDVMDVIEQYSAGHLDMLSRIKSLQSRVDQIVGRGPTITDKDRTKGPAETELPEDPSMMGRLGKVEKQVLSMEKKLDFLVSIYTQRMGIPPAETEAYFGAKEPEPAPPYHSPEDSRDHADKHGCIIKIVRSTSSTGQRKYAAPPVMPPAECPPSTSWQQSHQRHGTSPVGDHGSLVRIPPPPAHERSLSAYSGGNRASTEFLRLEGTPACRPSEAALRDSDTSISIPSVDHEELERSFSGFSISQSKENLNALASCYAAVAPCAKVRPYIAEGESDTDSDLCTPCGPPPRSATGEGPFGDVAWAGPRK

Structure (SMILES) | activity change, less the hit threshold
Cc1nnc(SCC2=C(C(=O)O)N3C(=O)C(NC(=O)Cn4nc(C(F)F)cc4C)C3SC2)s1 (stereo unspecified) | -16.5%
O=C(NC(=S)Nc1ncc(Br)cc1Br)c1ccccc1 | -0.7%
COc1ccc(C(=O)NCc2nnc(SCC(=O)NC3CCCCC3)n2C)cc1 | -21.9%
C=CCn1c(=S)[nH]c2sc3c(c2c1=O)CCCC3 | 46.1% (active)
CCc1noc(C)c1C(=O)N1CCCC(N2CCN(c3ccccc3F)CC2)C1 (stereo unspecified) | -14.7%
Cc1ccccc1C(=O)NNC(=O)c1cccc([N+](=O)[O-])c1 | -19.8%
Cc1ccsc1CN(C(=O)c1ccc([N+](=O)[O-])cc1)C1CCS(=O)(=O)C1 (stereo unspecified) | -17.5%
C/C(=N\NC(=S)Nc1cccc(C)c1)c1ccco1 | -13.9%
Oc1c(Br)cc(Br)cc1C=Nc1ccc2c(c1)OCCO2 | -1.5%
CCOC(=O)c1c(C)oc2cc(Br)c(OC)cc12 | -14.7%
CC1(C)Cc2c(sc3[nH]c(=S)n(Cc4ccccc4)c(=O)c23)CO1 | 11.3% (active)
COc1ccc(N(CC(=O)NCc2cccnc2)S(=O)(=O)c2ccccc2[N+](=O)[O-])c(OC)c1 | -23.8%
CN(Cc1cnn(C)c1)C(=O)C1CCC(=O)N(Cc2cccc(C(F)(F)F)c2)C1 (stereo unspecified) | -19.6%
COc1cc(S(=O)(=O)Nc2c(C)cc(C)cc2C)ccc1Cl | -20.6%
Cc1cc(C)cc(NC(=O)N2CCCC2C(=O)Nc2ccc(-n3cnnn3)c(C)c2)c1 (stereo unspecified) | -19%
O=C(COc1nsnc1N1CCOCC1)Nc1ccc(Cl)cc1 | -17.5%
CC(C)Oc1c(Cl)cc(CNC(C)(C)CO)cc1Cl | -18.3%
CCCN(CC(=O)Nc1ccccc1C)C(=O)CCl | -25.4%
Cc1nc2c(C(=O)NCCc3ccccc3)c[nH]n2c(=O)c1Cl | -7.3%
Cc1cc(C(=O)N/N=C/c2ccc(O)c([N+](=O)[O-])c2)n[nH]1 | -19.6%
CC(=O)Oc1c(-c2ccc(Br)o2)oc2ccccc2c1=O | 99.4% (active)
Cc1cc(C)cc(NC(=O)CSc2nnc(CN3CCOCC3)n2C)c1 | 27.2% (active)
Cc1csc(NC(=O)c2cc3c(s2)CCCC3)n1 | 17.9% (active)
CC(=O)Nc1ccc(S(=O)(=O)N2CCC(C(=O)O)CC2)cc1 | -26.7%
O=C(COc1ccccc1)NC(=S)N1CCc2ccccc21 | 2.7% (active)
Cc1[nH]c(=S)sc1Cc1ccc(Cl)c(Cl)c1 | -16%

Structure (SMILES) | activity change, less the hit threshold
Cc1ccc(C(=O)NC(=S)Nc2ccccc2C(F)(F)F)cc1 | -24.5%
COc1ccc(COC(=O)C2CCN(S(=O)(=O)c3cccs3)CC2)cc1 | -20.1%
Cn1c(=S)[nH]c2sc3c(c2c1=O)CCC(C(C)(C)C)C3 (stereo unspecified) | 70.3% (active)
CC(C)=CCCC1=CCC2C(=O)NNC(=O)C2C1 (stereo unspecified) | -15.8%
O=C(N=C1SC2CS(=O)(=O)CC2N1c1cccc(Cl)c1Cl)C1CCCO1 (stereo unspecified) | -21.2%
O=C(O)CN1C(=O)c2ccc(Oc3ccc4c(c3)C(=O)N(CC(=O)O)C4=O)cc2C1=O | -11.1%
CCOC(=O)c1c(C)cccc1OCC(N)=O | -12.7%
CCOC(=O)c1c(NC(=S)NC)sc2c1CCCC2 | 13% (active)
O=C(NCCCN1CCCC1=O)c1ccc(OC(F)(F)F)cc1 | -19.5%
O=c1cc(O)c2ccccc2n1Cc1ccccc1Cl | -12.7%
CC(NC(=O)NC1CCCCC1)c1ccccc1 (stereo unspecified) | 26.3% (active)
CCOC(=O)c1c(NC(=O)/C=C/c2ccco2)sc(C)c1C | -12%
O=C(Nc1ccc(Cl)c(Cl)c1)Nc1nnc(CSc2ccccc2)s1 | -5.4%
O=C(NC(=S)Nc1nc(-c2ccccc2)cs1)c1cccs1 | -22.7%
O=c1c2ccccc2[nH]c(=S)n1C1CCCCC1 | -15.1%
CCOC(=O)c1nc(C)n(-c2ccc(Cl)cc2)n1 | -12.5%
CSc1nc2c(c(=O)[nH]1)C(c1ccc(F)cc1)CC(=O)N2 (stereo unspecified) | -16.4%
CN(C)CCNc1ncnc2c1sc1nc(N3CCCC3)c3c(c12)CC(C)(C)OC3 | -13.1%
COc1ccc(/C=N/NC(=O)c2ccncc2)cc1CN1CCCc2ccccc21 | -22.8%
O=C(c1ccco1)N(c1ccccn1)c1ccccn1 | -21.4%
O=C(COc1ccc2ccccc2c1)Nc1ccc(Br)cc1C(=O)O | -9%
COc1cc(NC(=O)CCCOc2ccc(Cl)cc2Cl)c(C(=O)O)cc1OC | -18.7%
O=c1c2c3c(sc2[nH]c(=S)n1Cc1ccco1)CCC3 | 26.9% (active)
O=C(NC(=S)Nc1nc2c(s1)CSc1ccccc1-2)c1ccccc1 | -2.4%
CCOc1ccc(NC(=O)c2ccc(NC(=O)CSc3nc4ccccc4c(=O)[nH]3)cc2)cc1 | -13.5%
